Experimental findings from PubChem BioAssay (NCATS) are described below.

For test [1], the target named is DNA repair nuclease/redox regulator APEX1 (Homo sapiens) (UniProt P27695). As to the kind of experiment: qHTS Validation Assay for Inhibitors of the Human Apurinic/apyrimidinic Endonuclease 1 (APE1) (AID 1705;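 also: TAMRA fluorescence gain over two minutes as APE1 cuts a quenched THF abasic duplex; % is scaled to controls: 0 for no effect and ±100 for the full control effect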). The method, boiled down:
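Human APE1 was preincubated with compound for 15 min at room temperature, then 50 nM (final) THF-abasic double-stranded DNA substrate bearing 5'-TAMRA and 3'-BHQ-2 was added. Incision-driven fluorescence rise (ex 525/em 598 nm) was read kinetically.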
On the technique in general: Quantitative high-throughput screening tests each substance at several concentrations.

Test [2] can be described thus: qHTS for differential inhibitors of proliferation of Plasmodium falciparum line 7G8 (AID 1815).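 Also: parasite growth measured after three days of incubation; plate controls were vehicle wells for no effect and reference inhibitor wells for full effect.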
The nature of test [3]: qHTS for differential inhibitors of proliferation of Plasmodium falciparum line GB4 (AID 1816).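 Also: parasite growth measured after 72 h incubation; 0% = vehicle DMSO and -100% = reference inhibitor.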 The settings on record: Potency: Plasmodium falciparum GB4 proliferation inhibition.
Test [4] is described as follows: qHTS for differential inhibitors of proliferation of Plasmodium falciparum line 3D7 (AID 1876).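 Also: parasite growth measured after three days of culture; 0% = vehicle wells and -100% = reference inhibitor wells.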
Test [5] can be described thus: qHTS for differential inhibitors of proliferation of Plasmodium falciparum line Dd2 (AID 1882).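 Also: compound exposure of 72 h on infected erythrocytes; plate controls were DMSO vehicle for no effect and 0.29 µM artemisinin for full effect; nearly all actives have a fitted effect of over 65% in size.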 The settings on record: Potency: Plasmodium falciparum Dd2 proliferation inhibition. The method, boiled down:
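SYBR Green I DNA fluorescence read-out, ex 485/em 535 nm. Signals were normalized to 0.29 uM artemisinin and DMSO wells, then corrected using vehicle-only plates flanking each stack. Parasite growth ran 72 h in erythrocytes before lysis.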

A short description of test [6]: qHTS for differential inhibitors of proliferation of Plasmodium falciparum line W2 (AID 1883).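 Also: parasites grown with compound for 72 h before lysis and staining; 0% = vehicle wells and -100% = control inhibitor wells.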 The settings on record: Potency: Plasmodium falciparum W2 proliferation inhibition.
Test [7] in a line: qHTS for differential inhibitors of proliferation of Plasmodium falciparum line HB3 (AID 1886).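 Also: parasites grown with compound for 72 h before SYBR Green readout; plate controls were vehicle for no effect and reference inhibitor for full effect.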 The settings on record: Potency: Plasmodium falciparum HB3 proliferation inhibition.
The target in test [8] is ATP-dependent DNA helicase Q1 (Homo sapiens) (UniProt P46063). Description: qHTS Validation Assay for Inhibitors of RecQ-Like Dna Helicase 1 (RECQ1) (AID 2353).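 Also: plate controls were DMSO vehicle for no effect and enzyme-free control for full effect.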 The procedure, abridged:
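50 nM RECQ1T1 preincubated 15 min with compound in Tris pH 8.0 buffer with MgCl2, DTT, Tween-20 and 2.5 ug/ml poly(dI-dC); started with 200 nM TAMRA/BHQ-2 forked duplex and 2 mM ATP. Unwinding read as fluorescence (525/598 nm), two reads 2 h apart.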

The nature of test [9]: Quantitative high throughput screen for delayed death inhibitors of the malarial parasite plastid, 96 hour incubation (AID 488745).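 Also: luciferase-expressing P. falciparum in erythrocytes at 2% hematocrit and 0.1% parasitemia; % is scaled to controls: 0 for no effect and ±100 for the full control effect; nearly all actives have a fitted effect of over 70% in size.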 The method, boiled down: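 Growth of reporter-bearing P. falciparum in red cells is measured after 96 h with compound, covering two erythrocytic cycles. Luminescence from the integrated luciferase serves as the growth signal.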
The nature of test [10]: Quantitative high throughput screen for delayed death inhibitors of the malarial parasite plastid, 48 hour incubation (AID 488752). Also: % is scaled to controls: 0 for no effect and ±100 for the full control effect; nearly all actives have a fitted effect of over 65% in size. The method, boiled down: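 One parasite generation (48 h, 37 C, 5% CO2) of luciferase-reporter P. falciparum in erythrocytes is run with test compound; decreased luminescence indicates inhibited growth.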
Test [11] deals with M-phase phosphoprotein 8 (Homo sapiens) (UniProt Q99549). Description: qHTS Validation Assay for Inhibitors for MPP8 Chromodomain Interactions with Methylated Histone Tails (AID 488949). Also: top concentration of the series differs between compounds; % is scaled to controls: 0 for no effect and ±100 for the full control effect; nearly all actives have a fitted effect of over 55% in size. The method, boiled down: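 MPP8 (50 nM) was preincubated with biotinylated H3(1-18)K9me3 peptide (50 nM) in PBS pH 7.4, 0.01% Tween-20 for 30 min at room temperature, then with compounds for 30 min; binding was detected by AlphaScreen.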
Chain of M-phase phosphoprotein 8 (Homo sapiens) (Q99549 whole entry, looked up): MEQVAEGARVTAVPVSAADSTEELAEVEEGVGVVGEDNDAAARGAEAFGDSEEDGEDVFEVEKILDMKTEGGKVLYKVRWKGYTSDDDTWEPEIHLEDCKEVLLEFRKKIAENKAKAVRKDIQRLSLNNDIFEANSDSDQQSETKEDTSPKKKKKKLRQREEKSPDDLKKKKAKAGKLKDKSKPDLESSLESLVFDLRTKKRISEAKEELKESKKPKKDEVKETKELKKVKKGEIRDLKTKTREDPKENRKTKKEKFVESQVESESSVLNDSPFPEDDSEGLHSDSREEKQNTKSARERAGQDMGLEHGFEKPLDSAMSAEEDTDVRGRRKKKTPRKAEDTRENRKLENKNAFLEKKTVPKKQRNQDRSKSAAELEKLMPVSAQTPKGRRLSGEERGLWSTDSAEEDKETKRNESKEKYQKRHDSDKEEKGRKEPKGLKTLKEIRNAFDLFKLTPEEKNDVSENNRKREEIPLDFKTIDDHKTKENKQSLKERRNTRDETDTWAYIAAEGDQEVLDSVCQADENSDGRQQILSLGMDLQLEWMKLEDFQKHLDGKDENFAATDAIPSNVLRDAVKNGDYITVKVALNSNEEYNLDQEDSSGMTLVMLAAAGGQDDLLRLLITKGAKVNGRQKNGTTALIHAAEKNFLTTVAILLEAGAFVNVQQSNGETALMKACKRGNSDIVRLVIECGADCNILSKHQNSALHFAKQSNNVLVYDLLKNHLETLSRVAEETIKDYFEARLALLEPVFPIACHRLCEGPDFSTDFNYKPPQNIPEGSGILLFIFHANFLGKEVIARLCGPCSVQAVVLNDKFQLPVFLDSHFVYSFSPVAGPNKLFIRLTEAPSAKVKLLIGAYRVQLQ

The target in test [12] is Thyrotropin receptor (Homo sapiens) (UniProt P16473). As to the kind of experiment: qHTS Assay for Antagonists of the Thyroid Stimulating Hormone Receptor (AID 488980). Also: 0% is about no effect. The method, boiled down:
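HEK293 cells transfected with human TSHR, suspended in HEPES-buffered HBSS with 70 uM RO 20-1724, were treated with compounds plus TSH at EC80 (4 nM final). cAMP was measured by competitive HTRF (cryptate anti-cAMP antibody, cAMP-d2 acceptor).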

Test [13] concerns the target Thyrotropin-releasing hormone receptor (Homo sapiens) (UniProt P34981). As to the kind of experiment: qHTS for Small Molecule Agonists and Allosteric Enhancers of Human TRH Receptor: Validation Screen for Agonists (AID 493127;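 active = calcium activation more than 3 SD above the typical response in the agonist read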;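 also: intracellular calcium rise by fluo-8 fluorescence before TRH EC20 addition; 0% is about no effect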). The settings on record: TRH receptor agonist cell assay; at 2 µM; stronger effect = higher value. The procedure, abridged:
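Gq-coupled calcium mobilization in TRHR cells after compound addition, monitored kinetically with fluo-8 dye on an FDSS reader.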

For test [14], the target named is Galactokinase (Homo sapiens) (UniProt P51570). Description: qHTS Validation Assay for Inhibitors of Human Galactokinase (GALK) (AID 493189). Also: 0% is about no effect. The procedure, abridged:
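GALK (5 nM) with 35 uM ATP and 100 uM galactose in HEPES pH8.0, MgCl2, NaCl, DTT, BSA; 1 h at room temperature. Residual ATP read by Kinase-Glo Plus luminescence after 10 min.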

The nature of test [15]: Validation screen for small molecules that induce DNA re-replication in SW480 colon adenocarcinoma cells (AID 504364). Also: 0% is about no effect. The method, boiled down:
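Cells are treated 48 hr with test compound, stained 40 min with Hoechst at 37 C, and scanned for nuclear fluorescence; compounds inducing re-replication increase nuclei with elevated intensity.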

The subject of test [16] is Zika virus NS2B-NS3 protease. Description: Primary screen GU AMC qHTS for Zika virus inhibitors (AID 1347154).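 Also: 0% = no-inhibitor control and -100% = no-enzyme control; nearly all actives have a fitted effect of over 70% in size.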 The method, boiled down: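 Unlinked Zika NS2B hydrophilic domain/NS3 protease domain noncovalent complex (25 nM final) in 10 mM Tris-HCl pH 8.0, 0.01% Tween 20, with AMC peptide substrate. Fluorescence (ex 340, em 450 nm) change over 15 min, room temperature; percent inhibition fitted to 4-parameter Hill equation.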

Test [17] can be described thus: Primary qHTS for small molecule stabilizers of the endoplasmic reticulum resident proteome: Secreted ER Calcium Modulated Protein (SERCaMP) assay (AID 1508630). Also: potency is read from the fitted curve at half-maximal effect. As to activity change, negative = inhibition: % is scaled to controls: 0 for no effect and ±100 for the full control effect. The procedure, abridged:
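GLuc-SERCaMP-expressing SH-SY5Y cells, pretreated 16 h with compound, are challenged with thapsigargin to empty ER calcium stores; after 4 h, coelenterazine is added directly to the medium and luminescence is imaged.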

In test [18] the target is Cytochrome P450 1A2 (Homo sapiens) (UniProt P05177). As to the kind of experiment: p450-cyp1a2 (AID 410; calls by dose curve; also: potency is read from the fitted curve at half-maximal effect). The procedure, abridged: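 Inhibition was calculated relative to 57 uM furafylline (full inhibition). The reaction used human CYP1A2 at 20nM with Luciferin-ME at its Km, 100uM, driven by an NADPH-regenerating system for 60 min at room temperature.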
For test [19], the target named is Glucocorticoid receptor (Homo sapiens) (UniProt P04150). As to the kind of experiment: GR-GFP Redistribution (AID 450;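 active = compounds whose dose series gives a full or clear partial fitted curve of increased nuclear translocation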; also: potency is read from the fitted curve at half-maximal effect). The settings on record: U2OS GR-GFP nuclear translocation, laser cytometry, 2 h.
Chain of Glucocorticoid receptor (Homo sapiens) (P04150 whole entry, looked up): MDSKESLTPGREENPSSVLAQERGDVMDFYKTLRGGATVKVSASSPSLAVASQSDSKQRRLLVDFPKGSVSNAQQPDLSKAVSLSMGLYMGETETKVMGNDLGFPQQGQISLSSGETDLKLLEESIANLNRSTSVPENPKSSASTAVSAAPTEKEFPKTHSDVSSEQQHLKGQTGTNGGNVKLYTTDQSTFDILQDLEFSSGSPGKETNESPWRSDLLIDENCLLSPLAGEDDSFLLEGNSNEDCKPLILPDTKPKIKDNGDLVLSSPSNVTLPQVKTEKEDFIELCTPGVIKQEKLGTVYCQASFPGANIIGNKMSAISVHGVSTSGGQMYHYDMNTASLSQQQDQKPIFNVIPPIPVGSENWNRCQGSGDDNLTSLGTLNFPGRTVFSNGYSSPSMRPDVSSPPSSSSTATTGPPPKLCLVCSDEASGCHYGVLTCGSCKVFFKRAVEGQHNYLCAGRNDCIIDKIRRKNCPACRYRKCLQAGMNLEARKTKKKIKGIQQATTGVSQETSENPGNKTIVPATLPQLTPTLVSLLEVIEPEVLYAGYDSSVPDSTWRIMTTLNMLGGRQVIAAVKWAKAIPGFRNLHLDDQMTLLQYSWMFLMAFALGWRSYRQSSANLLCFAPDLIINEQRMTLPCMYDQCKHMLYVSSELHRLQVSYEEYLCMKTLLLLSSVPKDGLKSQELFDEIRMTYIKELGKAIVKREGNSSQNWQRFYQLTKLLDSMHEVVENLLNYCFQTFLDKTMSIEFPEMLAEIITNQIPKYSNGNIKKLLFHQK
Test [20] has the same target. Description: GR-EFC Redistribution (AID 451; calls by dose curve; also: potency is read from the fitted curve at half-maximal effect). The settings on record: CHO-K1 GR-EFC translocation, beta-gal luminescence, 2 h. The method, boiled down:
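CHO-K1 cells stably expressing nuclear-localized β-gal enzyme acceptor and GR fused C-terminally to the enzyme donor fragment; ligand-driven nuclear translocation restores β-gal by complementation. Compounds titrated up to 46 uM final, 2 h at 37 °C; luminescence read.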

Test [21] concerns the target Mitogen-activated protein kinase 10 (Mus musculus) (UniProt Q61831). As to the kind of experiment: JNK3 AlphaScreen Assay (AID 530; active = well fitted curve in either direction with a large enough effect, not every such curve was filed as active;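 also: kinase came from lysate of stimulated human HepG2 cells; signal reports phosphorylation of biotinylated GST-cJun 1-79 at Ser73 with 10 µM ATP; % is scaled to controls: 0 for no effect and ±100 for the full control effect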). The method, boiled down: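 JNK3 came from HepG2 lysates pre-activated with IL-1beta and TNF-alpha and phosphorylated biotinylated GST-cJun (1-79) at 10 uM ATP, pH 7.6, room temperature. Compounds were titrated. AlphaScreen signal used anti-phospho-cJun (Ser73) antibody.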
In general terms: In Alpha technology, singlet oxygen from a donor bead excites a nearby acceptor bead.

The target in test [22] is Cytochrome P450 2C19 (Homo sapiens) (UniProt P33261). As to the kind of experiment: qHTS Assay for Inhibitors and Substrates of Cytochrome P450 2C19 (AID 899). Also: potency is read from the fitted curve at half-maximal effect; nearly all actives have a fitted effect of over 60% in size. The procedure, abridged:
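Human CYP2C19 (5nM) with Luciferin-H EGE at 10uM (its KM) in 50mM KPO4 was preincubated with compound for 10 min at 37C. NADPH regeneration started a 60 min 37C reaction. Luciferin was read by luminescence, normalized to 57uM ketoconazole.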

A short description of test [23]: qHTS Assay for Lipid Storage Modulators (AID 1519; calls by dose curve; as to activity change, negative = inhibition: % is scaled to controls: 0 for no effect and ±100 for the full control effect). As to conditions: Drosophila S3 cells, BODIPY lipid droplet/cell ratio, laser cytometry, cells loaded with oleic acid. The method, boiled down:
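Cells seeded at 5,000 per well were treated with compounds over a concentration series and loaded with oleic acid (400 uM, as added). Lipid droplet fluorescence (488 nm excitation, 500-530 nm channel) was read by laser-scanning cytometry and normalized to 20 uM Triacsin C.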

In test [24] the target is DNA dC->dU-editing enzyme APOBEC-3G (Homo sapiens) (UniProt Q9HC16). As to the kind of experiment: qHTS for inhibitors of Vif-A3G interactions: Validation (AID 588379). Also: 0% is about no effect. The method, boiled down:
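HeLa cells stably expressing Vif and A3G-eYFP, 700 cells/well, incubated overnight at 37 deg C, then exposed to compound overnight at 37 deg C. Inhibition of Vif-mediated degradation read as increased yellow fluorescence (Ex 488/Em 500-530) by laser-scanning cytometry.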

Test [25] addresses Rap guanine nucleotide exchange factor 3 (Homo sapiens) (UniProt O95398). As to the kind of experiment: Confirmatory qHTS for antagonist of cAMP-regulated guanine nucleotide exchange factor 3 (EPAC1) (AID 1645880).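 Also: plate controls were DMSO only for no effect and full effect of the ATA control for full effect; nearly all actives have a fitted effect of over 55% in size.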 The method, boiled down:
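Nucleotide exchange uses 100 nM EPAC1, 250 nM RAP1B-BODIPY-GDP and 50 uM GDP, with compounds in a concentration-titration series. After 5 min at room temperature, fluorescence (480 nm ex/540 nm em) is read every 5 min for 30 min. Data are normalized to control ATA and DMSO.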

For test [26] the target is unchanged. Description: Confirmatory qHTS for agonist of cAMP-regulated guanine nucleotide exchange factor 3 (EPAC1) (AID 1645881).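 Also: EPAC1 catalysed release of BODIPY-GDP from Rap1B seen as fluorescence loss; 100% = effect of cAMP agonist control; nearly all actives have a fitted effect of over 75% in size.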
Test [27] has as its target Rap guanine nucleotide exchange factor 4 (Homo sapiens) (UniProt Q8WZA2). As to the kind of experiment: Confirmatory qHTS for agonist of cAMP-regulated guanine nucleotide exchange factor 4 (EPAC2) (AID 1645884).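 Also: nucleotide exchange releases bodipy-GDP from Rap1 and this lowers its fluorescence; % is scaled to controls: 0 for no effect and ±100 for the full control effect; nearly all actives have a fitted effect of over 65% in size.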

Results filed as inconclusive are left out. Some compounds were tested as several samples or in several runs, with calls that do not always agree. Calls of active or inactive are those of the source. Unless noted, calls follow the shape of the dose curve; as a rule, active = well fitted curve in the direction sought with a large enough effect; inconclusive = small, poorly fitted or top-dose-only effect, or another doubt; inactive = no such curve, though single readings can be large; an effect the other way counts as inactive or inconclusive.

Chain of Rap guanine nucleotide exchange factor 3 (Homo sapiens) (O95398 whole entry, looked up): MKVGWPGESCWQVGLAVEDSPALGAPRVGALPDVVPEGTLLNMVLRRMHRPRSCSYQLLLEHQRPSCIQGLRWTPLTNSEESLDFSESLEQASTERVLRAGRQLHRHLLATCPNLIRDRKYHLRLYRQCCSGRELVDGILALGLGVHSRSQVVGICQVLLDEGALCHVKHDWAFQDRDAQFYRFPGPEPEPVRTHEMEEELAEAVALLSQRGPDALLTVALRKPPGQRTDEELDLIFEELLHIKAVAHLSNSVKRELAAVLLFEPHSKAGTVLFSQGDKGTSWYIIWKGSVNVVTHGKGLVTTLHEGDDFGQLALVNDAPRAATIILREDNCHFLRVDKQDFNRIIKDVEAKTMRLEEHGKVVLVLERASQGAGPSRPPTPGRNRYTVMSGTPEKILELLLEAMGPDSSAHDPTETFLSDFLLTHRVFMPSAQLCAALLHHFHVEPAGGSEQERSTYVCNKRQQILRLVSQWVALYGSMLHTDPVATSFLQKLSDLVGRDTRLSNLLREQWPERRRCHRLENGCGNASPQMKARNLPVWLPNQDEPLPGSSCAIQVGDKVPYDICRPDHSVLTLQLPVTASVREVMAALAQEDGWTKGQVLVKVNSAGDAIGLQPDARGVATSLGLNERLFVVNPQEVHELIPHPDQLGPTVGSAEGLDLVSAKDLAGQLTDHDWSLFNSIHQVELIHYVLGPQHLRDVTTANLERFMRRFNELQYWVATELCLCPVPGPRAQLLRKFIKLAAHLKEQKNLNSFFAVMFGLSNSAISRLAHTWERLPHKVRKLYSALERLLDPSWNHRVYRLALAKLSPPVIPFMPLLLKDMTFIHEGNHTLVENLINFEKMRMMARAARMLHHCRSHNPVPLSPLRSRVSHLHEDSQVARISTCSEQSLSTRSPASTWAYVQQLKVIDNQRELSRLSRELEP
Chain of ATP-dependent DNA helicase Q1 (Homo sapiens) (P46063 whole entry, looked up): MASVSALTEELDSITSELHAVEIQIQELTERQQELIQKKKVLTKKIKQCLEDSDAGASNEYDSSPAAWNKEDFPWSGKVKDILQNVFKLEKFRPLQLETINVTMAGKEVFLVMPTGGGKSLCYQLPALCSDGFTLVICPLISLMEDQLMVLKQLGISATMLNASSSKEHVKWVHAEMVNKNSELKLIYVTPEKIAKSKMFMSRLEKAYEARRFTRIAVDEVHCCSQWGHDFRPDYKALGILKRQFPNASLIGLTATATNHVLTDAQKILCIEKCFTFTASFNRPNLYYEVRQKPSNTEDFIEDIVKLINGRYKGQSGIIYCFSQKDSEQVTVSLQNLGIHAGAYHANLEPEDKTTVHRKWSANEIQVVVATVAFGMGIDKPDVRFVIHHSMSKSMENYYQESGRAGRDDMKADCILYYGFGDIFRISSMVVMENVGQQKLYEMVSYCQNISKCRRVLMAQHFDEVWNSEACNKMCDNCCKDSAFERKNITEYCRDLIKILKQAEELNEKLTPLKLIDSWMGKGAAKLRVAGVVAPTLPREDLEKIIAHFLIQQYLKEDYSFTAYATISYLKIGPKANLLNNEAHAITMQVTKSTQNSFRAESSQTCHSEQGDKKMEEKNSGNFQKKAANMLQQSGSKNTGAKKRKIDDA
Chain of Rap guanine nucleotide exchange factor 4 (Homo sapiens) (Q8WZA2 whole entry, looked up): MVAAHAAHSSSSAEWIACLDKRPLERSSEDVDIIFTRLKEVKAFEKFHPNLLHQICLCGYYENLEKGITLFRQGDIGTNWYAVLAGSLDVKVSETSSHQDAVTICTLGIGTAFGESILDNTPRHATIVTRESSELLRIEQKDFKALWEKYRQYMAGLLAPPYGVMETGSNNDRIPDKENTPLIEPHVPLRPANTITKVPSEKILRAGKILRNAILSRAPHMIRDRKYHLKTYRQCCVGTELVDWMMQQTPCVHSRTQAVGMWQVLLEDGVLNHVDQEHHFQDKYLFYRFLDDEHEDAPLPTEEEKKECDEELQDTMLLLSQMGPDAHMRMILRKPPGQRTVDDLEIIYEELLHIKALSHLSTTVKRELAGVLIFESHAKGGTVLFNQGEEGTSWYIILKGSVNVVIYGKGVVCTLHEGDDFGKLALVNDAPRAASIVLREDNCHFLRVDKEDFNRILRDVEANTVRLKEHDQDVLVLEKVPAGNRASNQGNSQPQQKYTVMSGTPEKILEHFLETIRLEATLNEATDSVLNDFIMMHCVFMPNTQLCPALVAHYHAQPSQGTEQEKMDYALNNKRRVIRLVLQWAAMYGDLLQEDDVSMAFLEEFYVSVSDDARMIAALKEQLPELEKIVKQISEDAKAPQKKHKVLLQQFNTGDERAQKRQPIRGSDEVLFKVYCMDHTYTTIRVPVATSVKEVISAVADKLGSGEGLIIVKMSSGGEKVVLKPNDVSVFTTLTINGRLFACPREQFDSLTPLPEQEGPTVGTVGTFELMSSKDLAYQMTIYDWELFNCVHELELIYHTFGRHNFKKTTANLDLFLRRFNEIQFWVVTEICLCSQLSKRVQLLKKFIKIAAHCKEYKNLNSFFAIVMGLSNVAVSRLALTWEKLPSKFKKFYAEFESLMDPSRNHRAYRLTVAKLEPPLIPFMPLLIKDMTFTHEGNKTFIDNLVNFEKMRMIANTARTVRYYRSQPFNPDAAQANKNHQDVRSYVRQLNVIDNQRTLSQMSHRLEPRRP
Chain of DNA dC->dU-editing enzyme APOBEC-3G (Homo sapiens) (Q9HC16 whole entry, looked up): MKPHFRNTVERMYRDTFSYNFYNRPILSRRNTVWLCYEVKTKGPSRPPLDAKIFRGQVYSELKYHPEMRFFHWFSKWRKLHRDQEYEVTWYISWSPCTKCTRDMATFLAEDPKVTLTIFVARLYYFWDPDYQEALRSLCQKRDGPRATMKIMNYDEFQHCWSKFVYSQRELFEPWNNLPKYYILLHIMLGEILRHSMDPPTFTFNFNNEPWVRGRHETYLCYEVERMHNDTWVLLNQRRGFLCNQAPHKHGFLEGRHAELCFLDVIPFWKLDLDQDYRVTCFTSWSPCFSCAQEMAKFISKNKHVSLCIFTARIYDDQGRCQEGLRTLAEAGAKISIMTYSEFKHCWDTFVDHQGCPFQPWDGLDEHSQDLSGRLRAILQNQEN
Chain of Galactokinase (Homo sapiens) (P51570 whole entry, looked up): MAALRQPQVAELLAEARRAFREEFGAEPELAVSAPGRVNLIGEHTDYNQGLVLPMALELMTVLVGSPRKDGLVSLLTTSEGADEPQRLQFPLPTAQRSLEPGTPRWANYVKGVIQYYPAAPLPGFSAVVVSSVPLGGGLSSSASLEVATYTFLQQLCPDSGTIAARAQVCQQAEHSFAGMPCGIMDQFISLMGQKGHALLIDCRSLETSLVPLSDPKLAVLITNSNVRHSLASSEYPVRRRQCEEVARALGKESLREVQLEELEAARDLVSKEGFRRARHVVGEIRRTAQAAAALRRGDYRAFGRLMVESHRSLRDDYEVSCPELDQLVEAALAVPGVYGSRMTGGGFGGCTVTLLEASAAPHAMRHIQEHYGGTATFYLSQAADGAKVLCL

In the case of `CCCCCCCCCCCCC/C=C/[C@@H](O)[C@@H](N)CO`, the Potency result in test [1], in test [2], in [3], in [4], in [5] and in test [6] was “inactive” in each case. In addition, the Potency result in [7], in [8], in test [9], in test [10], in test [11] and in test [16] was “inactive” throughout. The outcome in test [12], in test [14] and in [15] was inactive. For the same compound, the activation in test [13] was 0.312% (inactive). In addition, in [17], the Potency was 1.12 µM (active). In test [17], the activity change, negative = inhibition was -29.5% [at 3.88 µM] (inactive).

With `CCC(=O)N[C@@H]1Cc2ccccc2[C@@H](c2ccccc2)C1`, the Potency in [18] was 15.8 µM (active); in test [19], > 46 µM (inactive); in [20], > 46 µM (inactive); in test [22], 7.94 µM (active). Also, the Potency entry in test [21], in test [24], in test [16], in [17] and in test [25] was “inactive” in each case. In addition, the activity change, negative = inhibition in [23] (at 57.5 µM (top of the series)) was 10.8% (inactive). Moreover, the results for the max response in test [23] (measured here: cell count channel max response) and in test [23] (measured here: lipid channel max response) were 13.4% and 28.8%, respectively. For the same compound, the compound was classed as inactive in test [26] and in test [27].

As to `CCCCCCCCCCOCCC(=O)O`, the results for the activity change, negative = inhibition in [16] and in test [17] were 12.5% [at 6.83 µM] (inactive) and -6.7% [at 3.88 µM] (inactive), respectively.
